Measured values reported in PubChem BioAssay (Tox21).
“And” between values parts separate entries of the source, which are not always exact repeats. Equal entries are not always repeated. Records with an inconclusive call do not appear. Where a call stands in place of a potency, no number is given. Some structures have more than one record in an assay (separate samples or runs), and their calls can disagree. The source made the active and inactive calls. Unless noted, the call rests on the fitted dose curve; in most records, active means well fitted curve in the direction sought with a large enough effect in the repeat runs; inconclusive means weak or mixed curves; inactive means no such curve, though single readings can be large; an effect the other way counts as inactive or inconclusive.

Columns and labels:
[1] = qHTS assay to identify small molecule antagonists of the androgen receptor (AR) signaling pathway using the MDA cell line in the presence of 0.5 nM R1881 - cell viability counter screen (AID 1259242); further: nearly all actives have a fitted effect of over 45% in size
How it was run: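 MDA-kb2 cells (human breast carcinoma, stably carrying MMTV-luciferase reporter) were exposed to compounds with 0.5 nM R1881 (final) for 16 hr at 37C, 0% CO2; viability then read as live-cell protease fluorescence (CellTiter-Fluor, 30 min) in the same wells.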

[2] = target: Androgen receptor (Homo sapiens) (UniProt P10275); assay: qHTS assay to identify small molecule antagonists of the androgen receptor (AR) signaling pathway using the MDA cell line in the presence of 0.5 nM R1881 (AID 1259243); further: nearly all actives have a fitted effect of over 50% in size; further: potency means the concentration at half of the fitted maximal effect
How it was run: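 MDA-kb2 human breast carcinoma cells carrying an MMTV-luciferase reporter (AR- and GR-responsive) were plated, rested 5 hr at 37C, dosed with compounds, then stimulated with 0.5 nM R1881 (final) for 16 hr; luminescence was read after ONE-Glo.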

[3] = target: Estrogen receptor (Homo sapiens) (UniProt P03372); assay: qHTS assay to identify small molecule antagonists of the estrogen receptor alpha (ER-alpha) signaling pathway using the BG1 cell line in the presence of 0.1 nM 17-beta-estradiol (AID 1259244); further: nearly all actives have a fitted effect of over 50% in size
How it was run: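 VM7Luc4E2 cells (endogenous full-length ER-alpha, stable 4xERE-luciferase) were grown 5 days in phenol red-free medium with charcoal-stripped FBS, then exposed 22 h at 37C to compounds plus 0.1 nM (final) 17beta-estradiol; ONE-Glo luminescence read-out.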

[4] = qHTS assay to identify small molecule HDAC inhibitors - cell viability counter screen (AID 1259365); further: series mostly up to about 92 µM; nearly all actives have a fitted effect of over 50% in size
How it was run: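 Wild-type HCT-116 cells were seeded at 1,500 per well, incubated overnight at 37 C, then exposed to compounds in DMSO for 2hr. Viability was read by CellTiter-Glo luminescence after 30min at room temperature.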

[5] = qHTS assay to identify small molecule agonists of the sonic hedgehog signaling (Shh) pathway - cell viability counter screen (AID 1259366); further: nearly all actives have a fitted effect of over 50% in size; further: potency means the concentration at half of the fitted maximal effect
How it was run: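 NIH/3T3-derived 3T3 Gli1-Luc cells (stable Gli1-responsive firefly luciferase reporter) were seeded, rested 4 hr at 37 C/5% CO2, then exposed to compounds in DMSO for 24 hr; viability was read by CellTiter-Fluor fluorescence in the same wells.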

[6] = qHTS assay to identify small molecule antagonists of the sonic hedgehog signaling (Shh) pathway - cell viability counter screen (AID 1259367); further: nearly all actives have a fitted effect of over 55% in size
How it was run: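 Using CellTiter-Fluor, viability of Gli1-Luc reporter 3T3 cells is read by fluorescence in the wells used for the Shh luciferase assay. Treatment lasts 23 hr with conditioned medium, then reagent 1 hr at 37C.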

[7] = qHTS assay to identify small molecule agonists of the sonic hedgehog signaling (Shh) pathway (AID 1259368; calls by dose curve; further: series mostly up to about 92 µM; nearly all actives have a fitted effect of over 15% in size)
How it was run: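 NIH/3T3-derived 3T3Gli1-Luc cells carrying a stably integrated Gli1 response element–firefly luciferase reporter were plated, left 4 hr at 37 C, then given compounds in DMSO for 24 hr. Luminescence was read 30 min after adding luciferase reagent.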

[8] = qHTS assay to identify small molecule antagonists of the sonic hedgehog signaling (Shh) pathway (AID 1259369; calls by dose curve; further: nearly all actives have a fitted effect of over 45% in size; further: potency means the concentration at half of the fitted maximal effect)
How it was run: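 NIH/3T3-derived 3T3Gli1-Luc cells with stably integrated Gli1-Luc reporter were preincubated 4hr at 37 C, then given compounds in DMSO plus Shh conditioned medium and incubated 24hr. Firefly luciferase luminescence read after 30min reagent at room temperature.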

[9] = target: Estrogen receptor beta (Homo sapiens) (UniProt Q92731); assay: qHTS assay to identify small molecule agonists of the estrogen receptor beta (ER-beta) signaling pathway (AID 1259377; active means well fitted activation curve with a large enough effect in the signal ratio in the repeat runs, not every such curve was filed as active; the % refers to the signal ratio)
How it was run: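 ER-beta-UAS-bla HEK293T (GripTite) cells carrying a UAS-driven beta-lactamase reporter, in medium with 2% charcoal-stripped FBS, were exposed to compounds for 16 hr at 37C; LiveBLAzer B/G FRET substrate was then added and fluorescence read after 2 hours at room temperature.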

[10] = target: Estrogen receptor beta (Homo sapiens) (UniProt Q92731); assay: qHTS assay to identify small molecule antagonists of the estrogen receptor beta (ER-beta) signaling pathway (AID 1259378; active means well fitted inhibition curve with a large enough effect in the signal ratio in the repeat runs, not every such curve was filed as active; the % refers to the signal ratio; further: potency means the concentration at half of the fitted maximal effect)
How it was run: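 Antagonist mode: compounds added to beta-lactamase reporter HEK293T ER-beta-UAS cells stimulated with E2 (1nM final), 16 hr at 37C. LiveBLAzer B/G FRET substrate, 2 hours room temperature, fluorescence read-out.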

[11] = qHTS assay to identify small molecule agonists of the androgen receptor (AR) signaling pathway in the presence of an antagonist - cell viability counter screen (AID 1259379); further: series mostly up to about 92 µM; nearly all actives have a fitted effect of over 25% in size
How it was run: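 MDA-kb2 human breast carcinoma cells (stable MMTV-luciferase, AR/GR responsive) were seeded 3,000 cells/well, pre-incubated 5 hr at 37C without CO2, then given 3.0uM nilutamide and compounds at 15 concentrations for 16 hr. Viability was read by CellTiter-Fluor fluorescence.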

[12] = qHTS assay to identify small molecule agonists of the estrogen receptor beta (ER-beta) signaling pathway - cell viability counter screen (AID 1259380); further: nearly all actives have a fitted effect of over 30% in size
How it was run: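 ER-beta-UAS-bla HEK293T cells in medium with 2% charcoal-stripped FBS were preincubated 6 hr at 37C, dosed with compound in DMSO for 16 hr, then after the bla read, CellTiter-Glo was added for 30 min at room temperature; luminescence recorded.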

[13] = target: Androgen receptor (Homo sapiens) (UniProt P10275); assay: qHTS assay to identify small molecule agonists of the androgen receptor (AR) signaling pathway in the presence of an antagonist (AID 1259381; calls by dose curve; further: nearly all actives have a fitted effect of over 15% in size; further: potency means the concentration at half of the fitted maximal effect)
How it was run: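 MDA-kb2 human breast carcinoma cells carrying an MMTV-luciferase reporter (AR- and GR-responsive) were treated with compounds at 15 concentrations plus 3.0uM final nilutamide for 16hr at 37C without CO2; luminescence was read after ONE-Glo addition.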

[14] = qHTS assay to identify small molecule antagonists of the estrogen receptor beta (ER-beta) signaling pathway - cell viability counter screen (AID 1259382); further: series mostly up to about 92 µM; nearly all actives have a fitted effect of over 55% in size
How it was run: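 ER-beta-UAS-bla HEK293T cells (2,000/well, 2% charcoal-stripped FBS) were pre-incubated 6 hr at 37C, then given compound plus 1nM final 17-beta-estradiol for 16 hr. Viability was read in the same wells by CellTiter-Glo luminescence after 30 min at room temperature.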

[15] = qHTS assay to identify small molecule agonists of the estrogen receptor alpha (ER-alpha) signaling pathway in the presence of an antagonist - cell viability counter screen (AID 1259386); further: series mostly up to about 92 µM; nearly all actives have a fitted effect of over 30% in size
How it was run: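 VM7Luc4E2 cells (endogenous full-length ER-alpha, 4×ERE-luciferase) were held 5 days in phenol red-free medium with 10% charcoal-stripped FBS, plated, then given 10.0nM ICI-182,780 and compounds at 15 concentrations for 22hr at 37C; viability read by CellTiter-Fluor fluorescence.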

[16] = qHTS assay to identify small molecule phospholipidosis (PLD) inducers (AID 1259344; active means well fitted curve in the direction sought with a large enough effect; an effect the other way counts as inactive or inconclusive)
How it was run: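 Fluorescent phospholipid staining (LipidTOX Red) measured by automated microscopy in fixed HepG2 cells after 24 h treatment; nuclei counterstained with Hoechst 33342; amiodarone as reference inducer.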

[17] = qHTS assay to identify small molecule agonists or antagonists of the thyroid stimulating hormone receptor (TSHR) signaling pathway - wild type cell line counter screen (AID 1259384; calls by dose curve)
How it was run: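 Counter screen in untransfected Hek293: compounds (15-point titration, triplicate) plus phosphodiesterase inhibitor Ro20-1724 added after 18 h plating; 30 min RT. Intracellular cAMP via competitive d2/cryptate immunoassay, 1 h incubation.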

[18] = target: Thyrotropin receptor (Homo sapiens) (UniProt P16473); assay: qHTS assay to identify small molecule antagonists of the thyroid stimulating hormone receptor (TSHR) signaling pathway (AID 1259385; calls by dose curve; further: nearly all actives have a fitted effect of over 20% in size; further: potency means the concentration at half of the fitted maximal effect)
How it was run: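 Antagonist mode: compound-treated TSHR-expressing HEK293 cells were stimulated with 1.5 ng/mL TSH (final) in presence of Ro20-1724 for 30 min at RT. HTRF cAMP detection after 1 h; each compound tested at 15 concentrations, triplicate.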

[19] = qHTS assay to identify small molecule HDAC inhibitors (AID 1259364); further: top concentration of the series differs between compounds; nearly all actives have a fitted effect of over 45% in size
How it was run: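 Wild-type HCT-116 cells were plated overnight, exposed to compounds for 2 h at 37 °C, then given HDAC-Glo class I/II luminogenic reagent for 30 min at room temperature before luminescence was read.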

[20] = target: Estrogen receptor (Homo sapiens) (UniProt P03372); assay: qHTS assay to identify small molecule agonists of the estrogen receptor alpha (ER-alpha) signaling pathway in the presence of an antagonist (AID 1259383; calls by dose curve; further: top concentration of the series differs between compounds; nearly all actives have a fitted effect of over 15% in size)
How it was run: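 VM7Luc4E2 cells (endogenous full-length ER-alpha, 4×ERE-luciferase) were precultured 5 days in phenol red-free medium with 10% charcoal-stripped FBS, given 10.0nM ICI-182,780 (final), then treated with compounds at 15 concentrations for 22hr at 37C; luminescence read with ONE-Glo.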

Sequence of Androgen receptor (Homo sapiens) (P10275 whole entry, looked up): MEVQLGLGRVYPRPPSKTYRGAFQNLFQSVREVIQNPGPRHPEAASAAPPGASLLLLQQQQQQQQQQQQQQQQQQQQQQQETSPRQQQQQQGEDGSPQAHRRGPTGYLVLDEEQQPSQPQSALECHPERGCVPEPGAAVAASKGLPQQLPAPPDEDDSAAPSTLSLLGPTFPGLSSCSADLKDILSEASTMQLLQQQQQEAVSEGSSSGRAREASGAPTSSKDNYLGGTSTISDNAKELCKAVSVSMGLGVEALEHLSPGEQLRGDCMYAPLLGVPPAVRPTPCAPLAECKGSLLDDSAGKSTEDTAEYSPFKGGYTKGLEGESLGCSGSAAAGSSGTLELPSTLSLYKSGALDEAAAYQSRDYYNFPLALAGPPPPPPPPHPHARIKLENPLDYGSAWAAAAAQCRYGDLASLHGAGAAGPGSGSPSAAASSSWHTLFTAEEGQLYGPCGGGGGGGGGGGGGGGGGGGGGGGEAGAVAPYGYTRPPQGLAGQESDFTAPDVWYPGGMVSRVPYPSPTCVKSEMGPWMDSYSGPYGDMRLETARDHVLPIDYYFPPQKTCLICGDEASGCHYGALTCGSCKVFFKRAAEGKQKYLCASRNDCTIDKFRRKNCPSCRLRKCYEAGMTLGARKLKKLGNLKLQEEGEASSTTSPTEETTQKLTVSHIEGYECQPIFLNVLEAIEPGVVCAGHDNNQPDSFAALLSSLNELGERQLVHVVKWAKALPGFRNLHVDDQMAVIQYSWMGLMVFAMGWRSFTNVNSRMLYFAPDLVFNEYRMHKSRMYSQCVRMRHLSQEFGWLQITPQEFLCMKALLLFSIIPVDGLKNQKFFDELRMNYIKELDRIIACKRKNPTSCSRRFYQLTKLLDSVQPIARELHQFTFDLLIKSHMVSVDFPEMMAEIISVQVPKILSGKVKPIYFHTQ
Sequence of Estrogen receptor (Homo sapiens) (P03372 whole entry, looked up): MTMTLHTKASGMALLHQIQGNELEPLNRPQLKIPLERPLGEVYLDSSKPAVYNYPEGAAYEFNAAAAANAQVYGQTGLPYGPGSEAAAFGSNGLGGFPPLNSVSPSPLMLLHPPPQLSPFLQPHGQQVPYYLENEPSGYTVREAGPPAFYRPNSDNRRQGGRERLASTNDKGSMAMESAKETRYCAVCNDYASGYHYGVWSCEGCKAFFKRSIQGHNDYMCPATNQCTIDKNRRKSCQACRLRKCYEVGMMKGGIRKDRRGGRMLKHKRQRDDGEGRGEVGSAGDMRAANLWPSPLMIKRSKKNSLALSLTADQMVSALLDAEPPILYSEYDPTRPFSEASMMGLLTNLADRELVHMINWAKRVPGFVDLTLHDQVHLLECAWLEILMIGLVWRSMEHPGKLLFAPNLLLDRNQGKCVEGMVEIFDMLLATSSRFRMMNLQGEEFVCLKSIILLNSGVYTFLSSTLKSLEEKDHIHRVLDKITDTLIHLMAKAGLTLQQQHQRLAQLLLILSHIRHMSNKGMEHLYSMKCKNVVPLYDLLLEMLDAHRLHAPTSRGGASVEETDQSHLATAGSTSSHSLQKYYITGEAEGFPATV
Sequence of Thyrotropin receptor (Homo sapiens) (P16473 whole entry, looked up): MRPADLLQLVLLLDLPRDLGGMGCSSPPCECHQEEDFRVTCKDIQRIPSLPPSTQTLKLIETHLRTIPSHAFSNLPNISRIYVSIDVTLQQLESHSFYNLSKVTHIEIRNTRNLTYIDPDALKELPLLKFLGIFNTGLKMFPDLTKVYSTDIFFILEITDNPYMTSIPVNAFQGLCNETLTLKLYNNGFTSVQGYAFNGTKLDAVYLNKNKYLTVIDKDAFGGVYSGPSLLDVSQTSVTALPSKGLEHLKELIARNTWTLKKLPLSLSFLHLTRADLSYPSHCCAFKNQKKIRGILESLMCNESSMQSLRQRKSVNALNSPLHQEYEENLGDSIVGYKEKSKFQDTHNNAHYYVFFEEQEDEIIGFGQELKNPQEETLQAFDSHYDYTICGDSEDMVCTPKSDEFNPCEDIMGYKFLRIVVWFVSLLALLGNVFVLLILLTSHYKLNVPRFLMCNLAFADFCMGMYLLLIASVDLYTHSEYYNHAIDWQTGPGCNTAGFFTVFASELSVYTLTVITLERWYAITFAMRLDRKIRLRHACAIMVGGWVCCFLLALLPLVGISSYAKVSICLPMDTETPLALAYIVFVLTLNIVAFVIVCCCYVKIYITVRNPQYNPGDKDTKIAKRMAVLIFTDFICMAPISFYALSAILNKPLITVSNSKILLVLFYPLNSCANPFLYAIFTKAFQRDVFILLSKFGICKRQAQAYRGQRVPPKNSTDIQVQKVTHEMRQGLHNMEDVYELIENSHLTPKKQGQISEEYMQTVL
Sequence of Estrogen receptor beta (Homo sapiens) (Q92731 whole entry, looked up): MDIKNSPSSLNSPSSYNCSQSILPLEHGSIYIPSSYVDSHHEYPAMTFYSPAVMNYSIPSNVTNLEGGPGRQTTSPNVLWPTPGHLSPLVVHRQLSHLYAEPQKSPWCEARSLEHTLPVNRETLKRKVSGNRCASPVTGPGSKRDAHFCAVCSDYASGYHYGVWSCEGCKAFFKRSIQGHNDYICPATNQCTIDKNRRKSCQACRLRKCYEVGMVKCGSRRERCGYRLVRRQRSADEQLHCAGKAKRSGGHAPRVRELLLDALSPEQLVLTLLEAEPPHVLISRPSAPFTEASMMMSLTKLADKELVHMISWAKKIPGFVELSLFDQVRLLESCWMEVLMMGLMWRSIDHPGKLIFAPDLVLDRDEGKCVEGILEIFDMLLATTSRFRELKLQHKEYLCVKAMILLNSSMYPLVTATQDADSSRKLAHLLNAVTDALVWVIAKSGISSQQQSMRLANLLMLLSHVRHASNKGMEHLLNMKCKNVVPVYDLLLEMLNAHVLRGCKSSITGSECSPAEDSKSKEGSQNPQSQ

SMILES	Potency [1]	Potency [2]	Potency [3]	outcome [4]	Potency [5]	Potency [6]	Potency [7]	Potency [8]	Potency [9]	Potency [10]	Potency [11]	Potency [12]	Potency [13]	Potency [14]	Potency [15]	Potency [16]	Potency [17]	Potency [18]	Potency [19]	Potency [20]
C=C1C[C@H]2[C@@H]3C=C(C)C4=CC(=O)CC[C@]4(C)[C@H]3CC[C@]2(C)[C@@]1(OC(C)=O)C(C)=O	inactive	inactive	inactive	inactive	inactive	inactive	inactive	19.7 µM (active) and inactive	inactive	inactive	inactive	inactive	39.4 nM (active) and 59.6 nM (active)	inactive	inactive	–	–	–	–	–
O=Cc1ccccc1C=O	inactive	54.5 µM (active) and inactive	inactive	inactive	61.1 µM (active) and inactive	–	inactive	2.43 µM (active) and inactive	inactive	54.5 µM (active) and inactive	inactive	inactive	inactive	inactive	inactive	inactive	inactive	inactive	–	–
CC1(C)C(C=C(Cl)Cl)C1C(=O)OCc1cccc(Oc2ccccc2)c1 (stereo not drawn)	inactive	inactive	inactive	inactive	inactive	inactive	inactive	inactive	–	–	inactive	inactive	inactive	inactive	inactive	inactive	inactive	inactive	inactive	inactive
CC(=O)Oc1c(C)c(C)c2c(c1C)CC[C@@](C)(CCC[C@H](C)CCC[C@H](C)CCCC(C)C)O2	inactive	–	inactive	inactive	inactive	–	inactive	inactive	–	–	inactive	inactive	–	inactive	inactive	inactive	inactive	inactive	inactive	–
CC(C)[N+](C)(CCOC(=O)C1c2ccccc2Oc2ccccc21)C(C)C	inactive	–	inactive	inactive	inactive	inactive	inactive	inactive	–	–	inactive	inactive	–	inactive	inactive	inactive	inactive	inactive	inactive	–
CC(=O)O[C@]1(C(C)=O)CC[C@H]2[C@@H]3C=C(Cl)C4=CC(=O)CC[C@]4(C)[C@H]3CC[C@@]21C	inactive	–	inactive	inactive	inactive	inactive	inactive	inactive	inactive	inactive	inactive	inactive	–	inactive	inactive	inactive	inactive	29.8 µM (active)	inactive	inactive
CCC/C=C/C=O	inactive	inactive	inactive	inactive	inactive	–	inactive	inactive	inactive	inactive	inactive	inactive	–	inactive	inactive	–	inactive	inactive	–	inactive
